This is an account of results in PubChem BioAssay (NCATS).

Inconclusive results are not listed. Values without a mark were called inactive. Activity calls are given as the source filed them. The call rests on the fitted dose curve; in most records, active means well fitted inhibition curve with a large enough effect; inconclusive means small, poorly fitted or top-dose-only effect; inactive means no such curve, though single readings can be large or run the other way.
Potency means the concentration at half of the fitted maximal effect.

The test can be described thus: qHTS Screen of the MIPE 4.0 Collection Against Ewings Sarcoma (TC71) (AID 1259253). Further: nearly all actives have a fitted effect of over 40% in size.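 On viability (% of DMSO): 100% = DMSO-treated cells and 0% = medium-only wells without cells.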 The following applies: TC71 Ewing sarcoma viability, CellTiter-Glo, 48 h; series mostly up to 45.8 µM; viability (% of DMSO): at the top concentration. From the text: There is a large unmet medical need for treatments for Ewing sarcoma, a pediatric sarcoma. We sought to identify compounds that inhibited Ewing sarcoma cells in vitro with the goal to then test promising drugs in two drug combinations in vitro to look for synergistic drug combinations. Promising combinations would then proceed to additional validation, including in vivo testing.
Using the NCATS developed oncology compound library called the Mechanism of Interrogation Plate (MIPE), four Ewing sarcoma cell lines were evaluated (TC32, TC71, RDES, EW8). Compounds, in a 12-point titration series, were incubated with cells for 48 hours and the read out was cell viability (CellTiter-Glo from Promega). These initial experiments were used to select appropriate concentrations of each single agent for subsequent two-drug matrix combinations such that the concentrations in the matrices would span both activity and non-activity.
Cells, in the log phase of growth, were seeded in 5 uL of RPMI plus 5% FBS, […] L-glutamine, 100 U/ml penicillin and 100 ug/ml streptomycin into 1536-well solid-bottom white tissue culture treated Greiner Bio One Plates (789173-F) using a MultiDrop Combi (Thermofisher Scientific) dispenser and a small sterile cassette. One column was media alone to be used as a :"no cells" control. The plates were then covered with sterilized stainless steel gasketed lids from Kalypsys. After allowing cells to attach for 4 hours, 23 nL of test compound or control (negative control DMSO and positive control 9.2 uM Bortezomib-final) were added from a 1536-well polypropylene compound source plate to each well using a 1536 head pin tool from Kalypsys. Cells were then incubated for 48 hours at 37C, 95% relative humidity and 5% CO2. After 48 hours, plates were removed from the incubator and 3 uL of CellTiter-Glo (Promega) was added using an Aurora Flying Reagent Dispenser Bioraptor. Plates were incubated at room temperature for 10 minutes prior to reading the luminescence on the Viewlux (PerkinElmer). The relative luciferase units are used to calculate the percent activity using the activity of DMSO in the cells and no cells columns for normalization of no inhibition and full inhibition respectively.
Take `Cc1nc(NC(=O)N2CCC[C@@H]2C(N)=O)sc1-c1ccnc(C(C)(C)C(F)(F)F)c1`: the Potency is 11.8 µM (active).

`CC(=O)NC(CS)C(=O)O` (stereo not given): the “viability (% of DMSO)” value is 127%. The same measure, in the same setting: in the case of `CCCc1nc(C(C)(C)O)c(C(=O)O)n1Cc1ccc(-c2ccccc2-c2nn[nH]n2)cc1` it was 134%.

As to `CCc1ccc(C(=O)Nc2cc(CN3CCN(C)CC3)cc(C(F)(F)F)c2)cc1C#Cc1cnc2ccnn2c1`, the Potency was 29.6 µM (active).

In the case of `CN[C@H]1[C@@H](O)[C@@H]2O[C@@H]3O[C@H](C)CC(=O)[C@]3(O)O[C@@H]2[C@@H](NC)[C@H]1O`, the Potency is 1.32 µM (active). Turning to `COc1ccc2cc([S+]([O-])Cc3ncc(C)c(OC)c3C)nc2c1`, the “viability (% of DMSO)” value was 111%. With `CN(CC(=O)N(Cc1ccc(C2CCCCC2)cc1)c1ccc(C(=O)O)c(O)c1)S(=O)(=O)c1c(F)c(F)c(F)c(F)c1F`, the Potency is 8.33 µM (active). As for `OC[C@H]1OC(O)C[C@@H](O)[C@H]1O` (stereo not given in full), the “viability (% of DMSO)” value is 105%. As to `COc1cc(N2CCC(C(N)=O)CC2)ccc1Nc1nc(N)c(Cl)c(Nc2ccccc2S(=O)(=O)C(C)C)n1`, the Potency is 16.6 µM (active). Consider `C[C@H](NC(=O)Cc1cc(F)cc(F)c1)C(=O)N[C@H](C(=O)OC(C)(C)C)c1ccccc1`, for which the “viability (% of DMSO)” value is 111%. `O=C(C=CC#Cc1cccc(NS(=O)(=O)c2ccccc2)c1)NO`: the Potency is 1.32 µM (active). With `FC(F)(F)c1ccc(Nc2nc3ccc(Oc4ccnc(-c5ncc(C(F)(F)F)[nH]5)c4)cc3[nH]2)cc1`, the Potency is 13.2 µM (active). Same read-out and setting: in the case of `Cn1c(Nc2ccc(C(F)(F)F)cc2)nc2cc(Oc3ccnc(-c4ncc(C(F)(F)F)[nH]4)c3)ccc21` it was 7.43 µM (active). For `c1cc(N[C@@H]2CCNC2)nc(-c2cnc3ccc(-c4cn[nH]c4)cn23)c1`, the Potency is 26.4 µM (active). On the same count and under the same terms, with `O=C(Nc1cccc(Nc2ncc(Br)c(NCCc3cnc[nH]3)n2)c1)N1CCCC1` the figure was 6.62 µM (active). On the same count and under the same terms, with `C=CC(=O)N1CCc2ccc(-n3c(=O)ccc4cnc5ccc(-c6cnn(C)c6)cc5c43)cc21` the figure was 3.32 µM (active). For the compound `OC[C@@H](O)[C@@H](O)[C@H](O)[C@@H](O)CO`, the “viability (% of DMSO)” value is 122%. Same read-out and setting: in the case of `Cc1ccccc1C(=O)Nc1ccc(C(=O)N2CCCC(O)c3cc(Cl)ccc32)c(C)c1` (stereo not given) it was 96.6%.

Regarding `CC(=O)SCC(Cc1ccccc1)C(=O)NCC(=O)OCc1ccccc1` (stereo not given), the Potency is 0.833 µM (active). For the compound `CCOC(=O)C=C[C@H](C[C@@H]1CCNC1=O)NC(=O)[C@@H](CC(=O)[C@@H](NC(=O)c1cc(C)on1)C(C)C)Cc1ccc(F)cc1`, the “viability (% of DMSO)” value was 121%. Consider `COc1cccc2c1C(=O)c1c(O)c3c(c(O)c1C2=O)C[C@@](O)(C(=O)CO)C[C@@H]3O[C@H]1C[C@H](N)[C@@H](O)[C@H](C)O1`, for which the Potency was 0.187 µM (active).

As to `COC[C@H](NC(=O)c1cnc(C)s1)C(=O)N[C@@H](COC)C(=O)N[C@@H](Cc1ccccc1)C(=O)[C@@]1(C)CO1`, the Potency was 0.296 µM (active). Still for that read-out and setting: in the case of `COC(=O)C1C2CC3c4[nH]c5cc(OC)ccc5c4CCN3CC2CC(OC(=O)c2cc(OC)c(OC)c(OC)c2)C1OC` (stereo not given) it was 2.64 µM (active); in that of `OCCNC1CCCc2c1[nH]c1ccc(-c3ccccc3)cc21` (stereo not given), 20.9 µM (active).

Take `Cc1ccc(O)c(C(CCN(C(C)C)C(C)C)c2ccccc2)c1` (stereo not given): the “viability (% of DMSO)” value is 95.9%. `CC(C)[C@H](CO)Nc1nc(Nc2cccc(Cl)c2)c2ncn(C(C)C)c2n1`: the Potency is 7.43 µM (active). `CC(O)(C#Cc1ccc2c(c1)N(c1nc(N)ncc1Cl)CC2)c1nccs1` (stereo not given): the Potency is 20.9 µM (active). On to `O=C(Nc1ccc(Oc2ccnc3[nH]ccc23)c(F)c1)c1cccn(-c2ccc(F)cc2)c1=O`, for which the “viability (% of DMSO)” value is 124%. On to `CNC(=O)c1ccc(Nc2cc(Nc3ccccc3S(=O)(=O)C(C)C)c3cc[nH]c3n2)nc1`, for which the Potency was 4.18 µM (active).

As to `CC(C)(C)c1nc2c3cc[nH]c(=O)c3c3cc(F)ccc3c2[nH]1`, the Potency is 5.9 µM (active). Still for that read-out and setting: with `CC(C)c1cnn2c(NCc3ccccc3)cc(NCCCCCCN)nc12` the figure was 4.69 µM (active); with `CC(=O)N1CCN(c2ccc(OCc3nn(C)c(C)c3-c3cccc4c(CCCOc5cccc6ccccc56)c(C(=O)O)n(Cc5cccnc5)c34)cc2)CC1`, 1.18 µM (active); with `N#CC(=Cc1ccc(O)c(O)c1)C(=O)NCc1ccccc1`, 23.5 µM (active). Regarding `Nc1nc(=O)n([C@H]2CSC(CO)O2)cc1F` (stereo not given in full), the “viability (% of DMSO)” value is 119%.

`CC(=O)OCC(=O)[C@@]1(O)CC[C@H]2[C@@H]3CCC4=CC(=O)CC[C@]4(C)[C@@H]3C(=O)C[C@@]21C`: the “viability (% of DMSO)” value is 127%. Still for that read-out and setting: with `Cc1cc(O)c2c(c1)C(=O)c1cccc(O)c1C2=O` the figure was 128%. For the compound `COc1cc(C=CC(=O)CC(=O)C=Cc2ccc(O)c(OC)c2)ccc1O`, the Potency was 21.5 µM (active). Regarding `CN(C)CC[C@H](c1ccc(Cl)cc1)c1ccccn1`, the “viability (% of DMSO)” value is 103%. For `CCn1c(=O)c2c(nc(C=Cc3ccc(OC)c(OC)c3)n2C)n(CC)c1=O`, the “viability (% of DMSO)” value is 111%.

With `O=C(Nc1nnc(-c2ccco2)o1)c1cc(-c2ccccc2)nc2ccccc12`, the Potency was 16.6 µM (active).
